Experiment [1] relates to Staphylococcus aureus. Briefly: Antibacterial activity against Staphylococcus aureus MRSA ATCC 43300 (CO-ADD:GP_020); MIC in CAMBH media using NBS plates, by Resazurin F(560/590). As to conditions: Concentration 20 uM, ASSAY_TEST Inhibition of Bacterial Growth, detection method Resazurin, Fluorescence (ex560/em590), MEDIA CAMHB, plate type 384well, CORNING #3640, time 18 hr. Type of experiment: functional. On the technique in general: Alamar Blue is a resazurin reagent that responds to reducing activity.

The subject of experiment [2] is Acinetobacter baumannii. Briefly: Antibacterial activity against Acinetobacter baumannii ATCC 19606 (CO-ADD:GN_034); MIC in CAMBH media using NBS plates, by Resazurin F(560/590). The class given is functional. Particulars: Concentration 20 uM, ASSAY_TEST Inhibition of Bacterial Growth, detection method Resazurin, Fluorescence (ex560/em590), MEDIA CAMHB, plate type 384well, CORNING #3640, time 18 hr.

In experiment [3] the test system is Escherichia coli. Briefly: Antibacterial activity against Escherichia coli ATCC 25922 (CO-ADD:GN_001); MIC in CAMBH media using NBS plates, by Resazurin F(560/590). Type of experiment: functional. Particulars: Concentration 20 uM, ASSAY_TEST Inhibition of Bacterial Growth, detection method Resazurin, Fluorescence (ex560/em590), MEDIA CAMHB, plate type 384well, CORNING #3640, time 18 hr.

The subject of experiment [4] is Klebsiella pneumoniae. Particulars: Concentration 20 uM; ASSAY_TEST Inhibition of Bacterial Growth; detection method Absorption (OD600); MEDIA CAMHB; plate type 384well; NBS; CORNING #3640; time 18 hr.
For experiment [5], the system named is Candida albicans. Particulars: 20 µM.
Experiment [6] deals with Cryptococcus neoformans. Particulars: Concentration 20 uM; ASSAY_TEST Inhibition of Fungal Growth; detection method Resazurin; Absorption (OD600-OD570); plate type 384well; NBS; CORNING #3640.

Here are results for 21 molecules from ChEMBL document CHEMBL4296182, “CO-ADD screening of NIH NCI Diversity Set V”.

The structures appear in SMILES notation. For part of these data: Entries with a potency or affinity are not part of this list.

Usually Inhibition stands for the change of the read-out against control, counted positive when it falls.

`Nc1ncnc2c1cnn2C1CCCCC1`: the Inhibition was -0.45% in experiment [1]; -2.92% in experiment [2]; -6.81% in experiment [3]; 9% in experiment [4]; 1.58% in experiment [5]; -3.99% in experiment [6].

`CCSc1nc(O)cc(O)n1`: the Inhibition was 23.71% in experiment [1]; -7.74% in experiment [2]; 11.78% in experiment [3]; 13.65% in experiment [4]; 4.28% in experiment [5]; 3.85% in experiment [6].

`CN(C)S(=O)(=O)c1ccc(N)c([N+](=O)[O-])c1`: the Inhibition in experiment [1] is -6.85%; in experiment [2], 12.87%; in experiment [3], 8.14%; in experiment [4], 9.42%; in experiment [5] it was 1.38%; in experiment [6], -8.3%.

Consider `CSc1nc(S)c2[nH]c(S)nc2n1`, for which the Inhibition is 13.61% in experiment [1]; -13.83% in experiment [2]; 6.32% in experiment [3]; 11% in experiment [4]; 6.49% in experiment [5]; 2.53% in experiment [6].

Turning to `CC(=O)OC1C=CCC2C(=O)c3cccc(O)c3C(O)C12` (stereo unspecified), the Inhibition in experiment [1] was -1.42%; in experiment [2] it was -10.27%; in experiment [3], 6.95%; in experiment [4] it was 7.69%; in experiment [5], 6.66%; in experiment [6], -16.38%.

As to `Sc1ncnc2c1cnn2-c1ccccc1`, the Inhibition in experiment [1] is -0.19%; in experiment [2] it was -10.1%; in experiment [3], 15.12%; in experiment [4], 7.13%; in experiment [5] it was 16.7%; in experiment [6] it was 30.67%.

For the molecule `Nc1ncncc1-c1ccc2ccccc2c1`, the Inhibition was 8.62% in experiment [1]; 6.7% in experiment [2]; 0.44% in experiment [3]; 17.13% in experiment [4]; 5.79% in experiment [5]; -7.84% in experiment [6].

As for `C1COCCN1.O=C(O)C(C=C(Cl)Cl)N1CCOCC1` (stereo unspecified), the Inhibition was 15.53% in experiment [1]; -4.57% in experiment [2]; -1.54% in experiment [3]; 22.22% in experiment [4]; 3.18% in experiment [5]; -2.22% in experiment [6].

In the case of `O=C(O)/C=C\c1cc2c(cc1[N+](=O)[O-])OCO2`, the Inhibition in experiment [1] is 16.17%; in experiment [2], -13.7%; in experiment [3], 7.39%; in experiment [4] it was 10.81%; in experiment [5], 3.76%; in experiment [6], -6.94%.

Consider `CCC(CC)c1ncc[nH]1`, for which the Inhibition in experiment [1] is -6.72%; in experiment [2], -6.57%; in experiment [3], 9.75%; in experiment [4] it was 17.39%; in experiment [5], -1.38%; in experiment [6], -3.12%.

`CCCn1cnc2c(Sc3c([N+](=O)[O-])ncn3C)nc(N)nc21`: the Inhibition in experiment [1] is -2.1%; in experiment [2] it was -3.75%; in experiment [3] it was 6.82%; in experiment [4], 9.05%; in experiment [5], 1.1%; in experiment [6], -2.37%.

`Clc1nnc(NC2CCCCC2)c(Cl)c1Cl`: the Inhibition is -0.25% in experiment [1]; -5.61% in experiment [2]; 15.05% in experiment [3]; 1.58% in experiment [4]; 27.2% in experiment [5]; -9.26% in experiment [6].

`COc1ccc(C(=S)N2CCN(c3cccc(Cl)c3)CC2)cc1`: the Inhibition in experiment [1] was 13.14%; in experiment [2], 2%; in experiment [3] it was 3.07%; in experiment [4], 17.03%; in experiment [5], 9.51%; in experiment [6] it was -10.07%.

As for `Nc1ccc(C(=O)Oc2ccc([N+](=O)[O-])cc2)cc1`, the Inhibition was 12.07% in experiment [1]; 4.99% in experiment [2]; 4.45% in experiment [3]; 11.91% in experiment [4]; 3.13% in experiment [5]; -14.05% in experiment [6].

Take `CC1(C)CC(=O)C(CC(=O)c2ccccc2)=C(NNC(=N)N)C1`: the Inhibition is 1.47% in experiment [1]; 8.18% in experiment [2]; 4.18% in experiment [3]; -0.42% in experiment [4]; 5.62% in experiment [5]; -4.09% in experiment [6].

Consider `O=C(Nc1ccc(F)cc1)OCCOc1ccc([N+](=O)[O-])cc1`, for which the Inhibition is 6.26% in experiment [1]; 5.22% in experiment [2]; -7.06% in experiment [3]; 8.41% in experiment [4]; 4.71% in experiment [5]; -9.23% in experiment [6].

On to `COC(=O)c1c[n+]([O-])ccc1OC`, for which the Inhibition was -9.06% in experiment [1]; -1.68% in experiment [2]; -4.59% in experiment [3]; 7.09% in experiment [4]; -2.55% in experiment [5]; -2.93% in experiment [6].

With `Cc1ccc(CC#N)c(-c2c(CC#N)ccc(C)c2C)c1C`, the Inhibition in experiment [1] is 10.31%; in experiment [2] it was -9.1%; in experiment [3], 13.28%; in experiment [4], 6.29%; in experiment [5], 3.94%; in experiment [6] it was -13.71%.

Take `Cc1cc(NC(=O)Nc2cc(Cl)ccc2C)no1`: the Inhibition in experiment [1] was -16.99%; in experiment [2], 4.24%; in experiment [3], -3.34%; in experiment [4] it was 4.74%; in experiment [5], 19.4%; in experiment [6], -2.52%.

On to `Oc1cc(-c2nn[nH]n2)nc(O)n1`, for which the Inhibition is 15.18% in experiment [1]; -5.46% in experiment [2]; 13.37% in experiment [3]; 14.33% in experiment [4]; 1.84% in experiment [5]; 0.69% in experiment [6].

As to `O=C1c2ccccc2NC(c2cc(Cl)cc(Cl)c2O)N1CCc1ccccn1` (stereo unspecified), the Inhibition in experiment [1] was 27.48%; in experiment [2], -1.5%; in experiment [3], 9.13%; in experiment [4], 12.19%; in experiment [5], 2.81%; in experiment [6], -0.4%.
